Rows were chosen to be rich in hits. Some 3% of all compounds tested hit in one or more screens of this group.
Rv3671c inh = inhibits the M. tuberculosis serine protease Rv3671c; 320,000 compounds, 0.048% hits; AID 2606; P9WHR9; inhibition, % at 5.96 µM; in the data active means inhibition above about 38%;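 further: extracellular domain of Rv3671c used as enzyme; 0% = enzyme with DMSO and 100% = no enzyme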
BioA inh = BioA (M. tuberculosis) enzyme inhibition. purified M. tuberculosis BioA enzyme, plate reader. inhibition, % at 9.99 µM. 360,000 compounds, 0.096% hits. AID 602481; in the data active means inhibition above about 40%; inconclusive means no clear call, values can overlap the other calls
GDH-TPI inh = GDH-TPI coupled enzyme inhibition counter-screen; GDH-TPI coupled enzyme counterscreen, NADH absorbance; inhibition, % at 4.8 µM; 360,000 compounds, 1.2% hits; in the data active means inhibition above about 30%;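 further: 0% = DMSO wells and 100% = wells lacking the enzyme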
FadD28 binding = M. tuberculosis FadD28 bisubstrate binding inhibition; 360,000 compounds, 0.22% hits; inhibition, % at 12.5 µM; FadD28 bisubstrate probe binding, fluorescence polarization; in the data active means inhibition above about 8.5%, passing the limit was not always enough; inconclusive means no clear call, values can overlap the other calls
FBA Mtb inh = inhibitors of M. tuberculosis fructose-bisphosphate aldolase | P9WQA3 | purified M. tuberculosis FBA, fluorescence read-out | inhibition, % at 1 µM | 360,000 compounds, 2.3% hits | AID 588726; in the data active means inhibition above about 27%;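 further: 0% = vehicle and 100% = reference inhibitor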
Target sequence (P9WQA3 whole entry, looked up): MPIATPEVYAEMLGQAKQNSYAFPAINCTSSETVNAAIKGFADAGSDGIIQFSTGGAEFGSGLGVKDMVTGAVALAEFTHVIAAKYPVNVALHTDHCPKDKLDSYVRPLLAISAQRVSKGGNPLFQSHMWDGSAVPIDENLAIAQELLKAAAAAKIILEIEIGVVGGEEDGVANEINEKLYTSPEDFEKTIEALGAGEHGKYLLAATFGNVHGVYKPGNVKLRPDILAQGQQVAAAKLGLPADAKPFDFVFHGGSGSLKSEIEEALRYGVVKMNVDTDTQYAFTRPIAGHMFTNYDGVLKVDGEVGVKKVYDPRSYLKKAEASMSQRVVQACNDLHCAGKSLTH
Numbers without * were called inactive; ? = inconclusive; . = no result given; + = active, no number.

SMILES | Rv3671c inh | BioA inh | GDH-TPI inh | FadD28 binding | FBA Mtb inh
CCN(CC)Cc1c(C(=O)N/N=C/c2cccc3ccccc23)nnn1-c1nonc1N | 4 | -2 | 15 | -3 | 0
COc1ccc(/C=N/N(CCC(=O)NC(C)(C)C)C2=NS(=O)(=O)c3ccccc32)cc1 | 0 | 1 | 47* | -1 | 6
CC(C)(C)NC(=O)CCN(/N=C/c1ccncc1)C1=NS(=O)(=O)c2ccccc21 | -9 | -2 | 16 | 0 | 0
C=CCN=C1S/C(=C\N(C)C)C(=O)N1S(=O)(=O)c1ccc(C)cc1 | 2 | -4 | 36* | -2 | -3
CCN(c1ccc(C)cc1)S(=O)(=O)c1nnc(NC(=O)c2ccco2)s1 | -5 | -3 | 41* | 0 | 5
Fc1ccc(-n2c(-c3ccco3)nc3nc4ccccc4nc32)cc1 | -12 | -1 | 12 | 0 | 126*
O=C(NC1CCCC1)[C@@H]1[C@@H](CO)[C@@H]2Cn3c(cccc3=O)[C@H]1N2CC1CCCC1 | . | 0 | . | . | .
CC(Oc1ccc2ccc(=O)oc2c1)C(=O)NCC1CCC(C(=O)O)CC1 (stereo unspecified) | 0 | -2 | 27 | -1 | 24
CN(C)CCNc1oc(COc2cccc(Cl)c2)nc1C#N | 3 | -1 | -1 | 0 | 2
NC(=S)N/N=C/c1ccc(C(F)(F)F)cc1 | 7 | . | 18 | 0 | -2
CCCC(=O)NC1=C(N2CC2)C(=O)C(NC(=O)CCC)=C(N2CC2)C1=O | . | 0 | 33* | 0 | -2
COCC#Cc1cnc2c(c1)C(=O)N([C@@H](C)CO)C[C@H](C)[C@@H](CN(C)C(=O)NC1CCCC1)O2 | . | 9 | . | . | .
CCCNS(=O)(=O)c1ccc(NC(=O)c2cccnc2)cc1 | -6 | 23 | -4 | -2 | 0
O=C(C[C@@H]1C=C[C@@H](NC(=O)Nc2ccc(C(F)(F)F)cc2)[C@@H](CO)O1)NCc1cc(F)cc(F)c1 | . | -1 | . | . | .
CC(=O)N(C)C[C@H]1Oc2ncc(C3=CCCC3)cc2C(=O)N([C@H](C)CO)C[C@H]1C | . | -3 | . | . | .
CSc1ccc(/C=N/Nc2nc(C)cc(C)n2)cc1 | 8 | 1 | 33* | -2 | -6
Fc1cccc(-n2c(-c3cccs3)nc3nc4ccccc4nc32)c1 | -6 | . | . | . | .
COc1ccc(-c2nn(-c3ccccc3)cc2/C=N/NC(=O)c2cccc(S(=O)(=O)Nc3ccccc3Cl)c2)cc1 | -164 | . | 32* | -2 | 1
Cc1ccccc1-n1nc(C)c(N=O)c1N | 0 | . | 5 | -1 | 113*
COc1ccc(C(=O)NCCc2ccc(Cl)cc2)cc1S(=O)(=O)N1CCCCC1C (stereo unspecified) | -1 | 0 | 9 | 7 | 2
O=C(C[C@H]1C[C@@H]2c3cc(NC(=O)C4CCOCC4)ccc3O[C@@H]2[C@H](CO)O1)NCc1ccc2c(c1)OCO2 | . | 0 | . | . | .
CS(=O)(=O)N1[C@@H]2c3ccc(-c4ccccc4)c(=O)n3C[C@H]1[C@H](CO)[C@H]2C(=O)NCC1CC1 | . | -2 | . | . | .
O=C(N/N=C/c1ccc2c(c1)OCO2)c1cccc(NC(=O)c2ccccc2Cl)c1 | -35 | -1 | 17 | -4 | 5
CN1C(=O)c2cc(NC(=O)c3ccccc3)ccc2OC[C@H]2O[C@H](CC(=O)NCC3CC3)CC[C@@H]21 | . | 0 | . | . | .
CCCN(C)C[C@H]1OCCCC[C@@H](C)Oc2ccc(NC(=O)Nc3ccc(C(F)(F)F)cc3)cc2C(=O)N([C@@H](C)CO)C[C@H]1C | . | 1 | . | . | .
SMILES | Rv3671c inh | BioA inh | GDH-TPI inh | FadD28 binding | FBA Mtb inh
CC(=O)c1cccc(NC(=O)NC2CCCCC2)c1 | 4 | 0 | -5 | -3 | 1
C[C@@H]1CCCCO[C@H](CN(C)C(=O)CCCN(C)C)[C@H](C)CN([C@@H](C)CO)C(=O)c2cc(NC(=O)Nc3cccc4ccccc34)ccc2O1 | . | 1 | . | . | .
COc1ccc2c(CN(Cc3ccccc3)Cc3ccccc3)cc(=O)oc2c1 | . | -1 | . | -2 | 7
CCOC(=O)c1sc2nc(CC(=O)OC)nc(NCCN(CC)CC)c2c1C | 6 | 2 | 24 | -5 | 132*
Cc1cc(C(=O)N/N=C/c2cc([N+](=O)[O-])ccc2O)c2ccccc2n1 | 8 | . | 6 | -3 | -6
COc1cc(/C=C2\SC(=O)N(CC(=O)Nc3ccc(C)cc3)C2=O)cc(Cl)c1OCC(=O)O | 4 | -1 | 33* | ? | -2
COc1ccc(/C=N/Nc2nc(=O)[nH]nc2C)cc1[N+](=O)[O-] | -12 | . | 38* | -1 | 1
Cc1ccc(-c2ccc3c(c2)O[C@@H](CN(C)Cc2ccccn2)[C@@H](C)CN([C@H](C)CO)S3(=O)=O)cc1 | . | 1 | . | . | .
O=C(Nc1cc(F)ccc1F)N[C@@H]1CC[C@@H](CCn2cc(C3CC3)nn2)O[C@H]1CO | . | 1 | . | . | .
C/C=C/c1cnc2c(c1)C(=O)N([C@H](C)CO)C[C@@H](C)[C@H](CN(C)C(=O)Nc1ccc(F)cc1)O2 | . | 2 | . | . | .
COc1ccc(OC)c(C(=O)c2c(C)oc3cc([N+](=O)[O-])c(O)c([N+](=O)[O-])c23)c1 | -1 | -2 | 36* | 1 | -13
Cc1c(C)c2c(OCC(=O)NCC(=O)NCC(=O)O)cc3c(c2oc1=O)CCC(C)(C)O3 | -5 | 0 | 12 | -3 | +
CCNc1nc(C)c(CN(C(C)=O)c2ccccc2)nc1C#N | 7 | . | 8 | -1 | 126*
CC(=O)Nc1cccc2c1Cc1cc([N+](=O)[O-])ccc1-2 | . | . | 40* | 0 | 1
Nc1c(C(=O)NCc2ccco2)c2nc3ccccc3nc2n1CCc1ccc(F)cc1 | -102 | -2 | 4 | -4 | 28*
COC(=O)C1C2c3ccccc3OC1(C)N=c1s/c(=C/c3cnn(C)c3)c(=O)n12 (stereo unspecified) | 3 | 0 | 14 | -3 | 2
C[C@@H]1CN([C@H](C)CO)S(=O)(=O)c2ccc(-c3ccncc3)cc2O[C@H]1CN(C)C(=O)c1cccc(F)c1 | . | 3 | . | . | .
CCN(CC)CCCNc1oc(-c2ccc(OC)c(OC)c2)nc1C#N | -2 | . | 17 | -1 | 164*
O=C(NCCc1ccccc1)[C@H]1[C@H](CO)[C@H]2Cn3c(cccc3=O)[C@H]2N1Cc1ccccc1 | . | 0 | . | . | .
O=C(O)c1ccc(-c2nc(-c3ccccc3)c(-c3ccccc3)[nH]2)cc1 | 4 | . | 30 | ? | +
Cc1ccc(C(=O)c2ccccc2C(=O)Nc2ccccc2)cc1 | -3 | 0 | 3 | -3 | -1
CC(=O)c1ccc(Nc2nc(C(N)C3CCCCC3)cs2)cc1 (stereo unspecified) | . | -2 | 34* | -1 | 3
CN1CCN(C(=O)c2ccc(-c3cnc4cccnn34)cc2)CC1 | . | -1 | 4 | -1 | +
CC(C)Cn1c(-c2cccs2)nc2nc3ccccc3nc21 | -8 | 0 | 19 | -2 | +
O=C(CN1C(=O)S/C(=C\c2ccc(O)c([N+](=O)[O-])c2)C1=O)Nc1ccc(N2CCOCC2)cc1 | . | -1 | -7 | -2 | 2
COc1ccc(-c2cnnc(N/N=C/c3ccc(OC)c(OC)c3)n2)cc1 | 6 | -1 | 54* | -1 | -2
CC(C)C(=O)Nc1nc(-c2ccc(S(=O)(=O)N3CCOCC3)cc2)cs1 | -4 | 1 | 2 | -5 | 59*
NC(=O)C(C(=O)/C=C/c1ccc(Cl)cc1)=C1SCCS1 | -11 | 0 | 44* | -1 | 3

Compound activity from PubChem BioAssay.
